PubChem BioAssay (Tox21)
Records with an inconclusive call do not appear. Values without a mark were called inactive. Active and inactive are the calls of the source. Calls follow the shape of the dose curve; as a rule, active = well fitted cell-killing curve with a large enough effect in the repeat runs; inconclusive = weak or mixed curves, or effect the other way; inactive = flat fitted curve, though single readings scatter.

Experiment: qHTS assay to identify small molecule antagonists of the retinoid acid receptor (RAR) signaling pathway - cell viability counter screen (AID 1159551); also: nearly all actives have a fitted effect of over 35% in size
Conditions: C3RL4 cells viability, ATP luminescence (CellTiter-Glo), 6 h; series mostly up to 92.4 µM; activity change, negative = cytotoxicity: at the top concentration
Excerpt: U.S. Tox21 Program National Center for Advancing Translational Sciences [NCATS] NIH Chemical Genomics Center [NCGC] U.S. Environmental Protection Agency [EPA] National Institutes of Environmental Health Sciences [NIEHS] National Toxicology Program [NTP] U.S. Food and Drug Administration [FDA] Tox21 Assay Overview: All-trans Retinoic acid (atRA) is the potent natural metabolite of retinol and plays an important role in normal embryonic development and maintenance of cellular phenotype in adult animals. atRA is the activating ligand for the retinoic acid receptors (RARs) which form heterodimers with retinoid X receptors (RXRs) on the retinoic acid response element (RARE). Through activation of the RAR/RXRs nuclear receptors, atRA regulates the transcription of a large number of protein-coding genes and regulatory RNAs. Intracellular levels of atRA are controlled by the retinol signaling pathway (RSP) that regulates the biosynthesis and catabolism of atRA to maintain physiological levels. Chemicals that interfere with the RSP can cause abnormal intracellular levels of atRA and therefore are potential developmental toxicants. To assess compounds for the potential adverse effect on embryonic development through interfering with retinol signaling, a cell-based RARE luciferase reporter gene assay was used. C3RL4 cell line (OARSA/CFSAN/FDA, Laurel, MD) was used to screen Tox21 10K compound library for identifying inhibitors of the RSP. Also cytotoxicity was assessed by determining the viability of cells based on the quantitation of ATP.
Tox21 Assay Protocol Summary: C3RL4 cells were seeded at 1,000/well in 4 uL of assay medium into white solid 1,536-well tissue culture plates (Greiner Bio-One North America Inc. Monroe, NC) using a Multidrop Combi (Thermo Scientific, Waltham, MA) dispenser. After incubation at 37 C and 5% CO2 for an overnight, 23 nL of compounds dissolved in DMSO, positive control or DMSO only were transferred by a Pintool station (Kalypsys, San Diego, CA). One ul of 1 uM (final concentration) of Retinol was added right after the compound addition by using a Flying Reagent Dispenser (FRD) (Aurora Discovery, San Diego, CA). After 6 hr incubation at 37 C and 5% CO2, 5 uL of CellTiter-Glo reagent (Promega Corporation, Madison, WI) was added to each assay plate using an FRD. Luminescence was quantified on a ViewLux plate reader (PerkinElmer, Waltham, MA) after 30 min incubation at room temperature.
% is scaled to controls: 0 for no effect and ±100 for the full control effect; potency is read from the fitted curve at half-maximal effect.

Row | SMILES | activity change, negative = cytotoxicity | Potency
1 | O=C1CCC(=O)N1 | -0.593% | 
2 | CN(C[C@@H](CC[N+]12CCC(C3CCCCC3)(CC1)CC2)c1ccc(Cl)c(Cl)c1)C(=O)c1cc(C(F)(F)F)cc(C(F)(F)F)c1 |  | 54.5 µM (active)
3 | SC1CCCCC1 | 0.452% | 
4 | COc1cc2ncnc(Nc3cccc(Cl)c3)c2cc1OC | 0.617% [at 19 µM] | 
5 | O=C(CCCCCCCCc1cccnc1)N1CCC(C=C(c2ccccc2)c2ccccc2)CC1 | -4.35% | 
6 | O=c1cc[nH]cc1 | 2% | 
7 | [Cl][Sc]([Cl])[Cl] | 1.44% | 
8 | Cn1c(=O)[nH]c2ncn(C)c2c1=O | 2.48% | 
9 | CN(C)CCOc1ccc(/C(=C(/CCCl)c2ccccc2)c2ccccc2)cc1 |  | 51 µM (active)
10 | O=C(Cl)c1ccc(Cl)cc1Cl | -0.529% | 
11 | Cc1ccc2sc3cccc(C)c3c2c1 | 0.203% | 
12 | c1ccc2c(c1)-c1ccc3ccc4cccc5cc-2c1c3c45 | -0.432% [at 42.5 µM] | 
13 | CC1=CC[C@@H](C(C)(C)O)CC1 | 1.23% | 
14 | CN1CCN(CCCN2c3ccccc3Sc3ccc(C(F)(F)F)cc32)CC1 | -3.05% [at 42.5 µM] | 
15 | Cc1c(Cl)c(=O)oc2cc(O)ccc12 | 0.109% | 
16 | Nc1cc([N+](=O)[O-])ccc1Cl | -0.19% | 
17 | c1ccc(-c2ccc(C(c3ccccc3)n3ccnc3)cc2)cc1 (stereo not given) | -0.566% [at 42.5 µM] | 
18 | CSc1nnc(C(C)(C)C)c(=O)[nH]1 | 3.78% | 
19 | COc1c(Br)cc(Br)c(C)c1Br | -0.353% | 
20 | CCCCCCCCCC[N+](C)(CCCCCCCCCC)CCC[Si](OC)(OC)OC |  | 30.6 µM (active)

Row | SMILES | activity change, negative = cytotoxicity | Potency
21 | C=Cc1ccncc1 | 2.35% | 
22 | CC(C)(C)c1cc(CCC(=O)OCCSCCOC(=O)CCc2cc(C(C)(C)C)c(O)c(C(C)(C)C)c2)cc(C(C)(C)C)c1O | -2.64% [at 42.5 µM] | 
23 | O=[N+]([O-])c1ccc(O)c2ncccc12 | -2.6% [at 42.5 µM] | 
24 | C=CC(=O)OCC(Br)CBr (stereo not given) | -0.21% | 
25 | CCOC(=O)C1=NN(c2ccc(Cl)cc2Cl)C(C)(C(=O)OCC)C1 (stereo not given) | -2.76% | 
26 | CCCCCCCCOC(=O)c1cc(O)c(O)c(O)c1 | -4.38% | 
27 | NCc1ccco1 | 1.16% | 
28 | Nc1ccc2c(S(=O)(=O)O)cccc2c1S(=O)(=O)O | -0.0865% [at 42.5 µM] | 
29 | N#CCCOCCC#N | 1.38% | 
30 | O=C(N[C@H](CO)[C@H](O)c1ccc([N+](=O)[O-])cc1)C(Cl)Cl | 4.8% | 
31 | CCc1cccc(C)c1N(C(=O)CS(=O)(=O)O)C(C)COC (stereo not given) | 0.398% | 
32 | CO[Si](OC)(c1ccccc1)c1ccccc1 | -8.27% | 
33 | CCCCCCCCCCCCCCCCC(C(=O)O)C(O)(CC(=O)O)C(=O)O (stereo not given) | -4.34% [at 42.5 µM] | 
34 | NC(=O)C1CO1 (stereo not given) | -0.794% | 
35 | c1ccc2cc3c4ccccc4c4ccccc4c3cc2c1 | 0.315% | 
36 | CC(C)C(=O)C(C)C | -1.81% | 
37 | COC(=O)c1ccc([N+](=O)[O-])cc1 | -3.92% | 
38 | CCCCCCCC/C=C\CCCCCCCC(=O)N(CCO)CCO | -4.59% | 
39 | O=C1OC2(c3ccccc31)c1ccc(O)c(Br)c1Oc1c2ccc(O)c1Br | -9.19% | 
40 | O=[N+]([O-])c1ccc(CO)cc1 | 0.746% | 
